# Reference: PubChem BioAssay (NCI)
# Values joined by “and” are separate entries in the source; they are usually repeats but may differ in a detail not shown here. Equal entries are not always repeated. The panel holds about 83,000 compounds, 20% with a hit somewhere; the sample as a whole holds those more often.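 The test compound was applied at a single concentration to cells in 96-well plates for 48 hours, and percent growth was recorded.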 Unmarked numbers belong to inactive results. Active and inactive are the calls of the source. The calls were made as follows: active = growth percent below 10; inactive = the rest.
# Legend:
# Assay in all cases: NCI-60 one-dose screen, 48 h (100 = growth as untreated, 0 = no growth, -100 = all killed)
# Conditions in all cases: 10 µM unless noted
# NCI-H23 lung = system: NCI-H23 lung
# NCI-H226 lung = system: NCI-H226 lung
# NCI-H322M lung = system: NCI-H322M lung
# HOP-62 NSCLC = system: HOP-62 NSCLC
# NCI-H460 lung = system: NCI-H460 lung
# HOP-92 NSCLC = system: HOP-92 NSCLC
# NCI-H522 lung = system: NCI-H522 lung
# A549/ATCC NSCLC = system: A549/ATCC NSCLC
# 786-0 renal = system: 786-0 renal
# COLO 205 colon = system: COLO 205 colon
SMILES,growth (NCI-H23 lung),growth (NCI-H226 lung),growth (NCI-H322M lung),growth (HOP-62 NSCLC),growth (NCI-H460 lung),growth (HOP-92 NSCLC),growth (NCI-H522 lung),growth (A549/ATCC NSCLC),growth (786-0 renal),growth (COLO 205 colon)
CC[C@H](C)[C@H](NC(=O)c1cnccn1)C(=O)N(C)[C@H](C[C@@H](OC(C)=O)c1nc(C(=O)N[C@@H](Cc2ccccc2)C[C@H](C)C(=O)OC)cs1)C(C)C,26.2%,33.6%,46.3%,17.6%,8.2% (active),16.9%,-24.6% (active),19.2%,24.2%,-20.3% (active)
COc1ccc2c(c1)C1(C)CCN(C)CC(C1)C2O (stereo not given),98.1%,81.7%,105%,100%,105%,101%,90.2%,95.1%,94.8%,103%
Cc1cc(Br)c([N+](=O)[O-])cc1[N+](=O)[O-],98.6%,95.5%,132%,100%,97.5%,134%,-28% (active),101%,103%,72.9%
COc1cc2c(cc1OC)[C@@H]1C(=O)c3ccc4c(c3O[C@@H]1CO2)C[C@H](C(C)C)O4,34.2%,62.8%,82.1%,63.6%,51.5%,57.3%,30.5%,65.5%,60.2%,82.4%
CC(=O)Cc1ccc2c(c1)OCO2,93.9%,104%,113%,102%,109%,110%,96.1%,96%,109%,117%
CNC(=O)CCl,101%,90.9%,102%,98.5%,107%,93.7%,106%,96.3%,,108%
COC(=O)C12C3C4C1C1C2C3C41NC(=O)c1csc([C@@H](C[C@H](C(C)C)N(C)C(=O)[C@@H](NC(=O)[C@H]2CCCCN2C)C2CC2)OC(C)=O)n1 (stereo not given in full),35.8%,16.5%,38.5%,4.51% (active),7.89% (active),22.6%,-21.1% (active),13%,22.7%,-65.4% (active)
O=C(O)C(F)F,107%,89.9%,114%,86.9%,89.2%,107%,101%,,106%,105%
COc1ccc(/C=C(/C)[N+](=O)[O-])cc1OC,62.2% and 58.1%,88.7% and 79.2%,48% and 94.5%,48.3%,34.2% and 22.9%,-6.58% (active) and -11.5% (active),-88.2% (active) and -73.2% (active),53.7% and 52.9%,-53.1% (active) and -23.3% (active),-69.3% (active) and -76.2% (active)
CCCN1C(=O)NC(=O)C(CC)(N2C(=O)c3c(F)c(F)c(F)c(F)c3C2=O)C1=O (stereo not given),-52.1% (active),27.4%,-57.7% (active),-57.3% (active),-81% (active),-50.5% (active),-82.3% (active),-64.7% (active),-58.5% (active),-81.9% (active)
COc1ccc(N)cc1N,96.8%,103%,96.1%,95.5%,107%,85.7%,,118%,102%,121%
CCOC(=O)C1C(C=C(C)C)C1(C)C (stereo not given),101%,107%,140%,98.7%,103%,84.6%,97.5%,98.9%,105%,109%
CC[C@H](C)[C@H](NC(=O)C12CC(NC)(C1)C2)C(=O)N(C)[C@H](C[C@@H](OC(C)=O)c1nc(C(=O)N[C@@H](Cc2ccccc2)C[C@H](C)C(=O)OC)cs1)C(C)C,15.2%,24.9%,51.2%,28.6%,15%,17.5%,-23.9% (active),20%,24.7%,-19.6% (active)
O=C1C=C(N2CC2)c2ccccc2C1=O,41.4%,92%,91.1%,76%,23.2%,119%,52.7%,54.3%,104%,94.3%
CCCC(C)SP(=S)(SC(C)CCC)SC(C)CCC (stereo not given),95.5%,88.8%,101%,101%,98.9%,94.7%,90.9%,,98.9%,98.6%
O=S(=O)(F)c1cccc(Cl)c1C[P+](c1ccccc1)(c1ccccc1)c1ccccc1,108%,93.4%,97.9%,93.3%,106%,91.3%,88.8%,93.9%,104%,99.9%
CC12CCC3C(CCC4CC(O)CCC43C)C1CCC2=O (stereo not given),98.4%,98.1%,102%,95.8%,100%,74.5%,61.9%,94.2%,78.1%,130%
C[C@H](O)CCC(=O)c1ccoc1,99.7%,99.2%,106%,108%,105%,111%,99.5%,97%,106%,116%
Cc1cc2c(cc1-c1ccnc(/C=C/C(=O)O)c1)C(C)(C)CCC2(C)C,88.1%,78.8%,106%,96.8%,85.3%,56.5%,76.2%,77.1%,79.6%,124%
c1ccc2c(c1)sc1ccccc12,99.8%,94.7%,95.7%,97.7%,109%,74.7%,98.9%,,105%,98.6%
N[C@@H](CCC(=O)CCl)C(=O)O,97.3% [20 µM],104% [20 µM],98.1% [20 µM],95.9% [20 µM],106% [20 µM],84.6% [20 µM],77.1% [20 µM],102% [20 µM],101% [20 µM],106% [20 µM]
C[C@]12C[C@H](c3ccoc3)OC(=O)[C@H]1CC[C@@]1(C)[C@@H]2[C@H]2C=C[C@]1(O)C(=O)O2,102%,101%,79.1%,104%,108%,81.3%,68.1%,84.5%,91.9%,104%
CCCC[C@H]1C(=O)O[C@H](C)[C@H](NC(=O)c2cccc(NC=O)c2O)C(=O)O[C@@H](C)[C@@H]1OC(=O)CC(C)C,42%,44.1%,66.3%,48.4%,19.9%,32.9%,51.2%,11.5%,44.8%,42.2%
Nc1cccnc1,109%,107%,105%,104%,115%,101%,91.6%,106%,109%,115%
CC/C(Cc1ccccc1)=C(\c1ccc(OCCN2CCCC2)cc1)c1ccc(OC(=O)NCc2ccccc2)cc1,90.8%,92.1%,84.9%,76.7%,-45.2% (active),38.6%,81.5%,42.4%,20.7%,-66.6% (active)
